About 79,000 compounds went through this panel and 15% of them were active in at least one assay; those are over-represented in the sample as a whole. Values without a mark were called inactive. Activity calls are given as the source filed them. Rule as the data show it: active = growth inhibition above about 70%; inactive = the rest.

The nature of experiment [1]: NCI Yeast Anticancer Drug Screen. Data for the rad50 strain (AID 155).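 Also: 0% = growth of vehicle-only cultures of the same strain.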 As to conditions: S. cerevisiae rad50 strain growth inhibition; at 50.0 µM; stronger effect = higher value. The procedure, abridged: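 Growth of the mutant yeast was measured after compound exposure and referenced to vehicle-treated cultures.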
A short description of experiment [2]: NCI Yeast Anticancer Drug Screen. Data for the mec2-1 strain (AID 157). As to conditions: S. cerevisiae mec2-1 strain, at 50.0 µM, stronger effect = higher value. The procedure, abridged:
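Growth inhibition is read against vehicle-treated controls after compound exposure of the mec2-1 yeast strain, which is defective in DNA damage repair or cell cycle control.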

Experiment [3] can be described thus: NCI Yeast Anticancer Drug Screen. Data for the sgs1 mgt1 strain (AID 161).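 Also: 0% = growth of cultures given vehicle only.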 As to conditions: S. cerevisiae sgs1 mgt1 strain, at 50.0 µM, stronger effect = higher value. In short, it runs like this:
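Yeast cells carrying a defined DNA-repair defect were exposed to test compounds. Growth inhibition was measured relative to vehicle-treated controls.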

A short description of experiment [4]: NCI Yeast Anticancer Drug Screen. Data for the cln2 rad14 strain (AID 165).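 Also: 0% = growth equal to vehicle treated cultures.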 As to conditions: S. cerevisiae cln2 rad14 strain, at 50.0 µM, stronger effect = higher value. In short, it runs like this:
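Growth inhibition, relative to vehicle-treated controls, is the read-out. The test organism is a yeast strain with defined genetic alterations, cln2 rad14.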

Experiment [5] in a line: NCI Yeast Anticancer Drug Screen. Data for the bub3 strain (AID 167). To be noted: S. cerevisiae bub3 mutant strain, at 50.0 µM, stronger effect = higher value. In short, it runs like this:
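Whole-cell yeast assay. The mutant strain was incubated with compounds, and growth inhibition was determined by comparison with vehicle-treated cells.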

Experiment [6] can be described thus: NCI Yeast Anticancer Drug Screen. Data for the mlh1 rad18 strain (AID 175). As to conditions: S. cerevisiae mlh1 rad18 strain growth inhibition; at 50.0 µM; stronger effect = higher value. The procedure, abridged:
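Cells of a genetically altered yeast strain, deficient in DNA damage repair, were treated with compound. Their growth was then compared with that of vehicle-treated cultures to give inhibition.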

Take `NC(=S)c1c(N)n(C2OC(CO)C(O)C2O)c2ncnc(N)c12` (stereo not drawn): the growth inhibition is 7.2% in experiment [1]; -9.7% in experiment [2]; 7.1% in experiment [3]; -3.15% in experiment [4]; -5.5% in experiment [5]; 2.55% in experiment [6].

Turning to `O=S(=O)(O)c1cccnc1`, the growth inhibition in experiment [1] is 12.4%; in experiment [2] it was 6%; in experiment [3], 10.7%; in experiment [4], -11.6%; in experiment [5] it was -2.25%; in experiment [6], 15.8%.

On to `C/C=C/C1OCC(CC)C(CCC)O1` (stereo not drawn), for which the growth inhibition in experiment [1] is 36%; in experiment [2], 11.2%; in experiment [3], 1.85%; in experiment [4], -36.8%; in experiment [5] it was -17.9%; in experiment [6], -1.15%.

As to `COC(c1ccc2c(c1)OCO2)C(C)Br` (stereo not drawn), the growth inhibition in experiment [1] is 7.45%; in experiment [2], -4.4%; in experiment [3], 13.6%; in experiment [4], -31.1%; in experiment [5], -8.9%; in experiment [6] it was 6.55%.

With `Oc1cc(O)c2c(c1)O[C@H](c1ccc(O)c(O)c1)[C@@H](O)C2`, the growth inhibition in experiment [1] was 0.9%; in experiment [2], -17.9%; in experiment [3] it was 2.75%; in experiment [4], 1.35%; in experiment [5] it was -6.45%; in experiment [6], -18.1%.

As to `CCCCCCCCCCCCCCCCOc1ccccc1NC(=O)CC(C)=O`, the growth inhibition is -8.7% in experiment [1]; -18.9% in experiment [2]; -9.1% in experiment [3]; -5.85% in experiment [4]; -5.3% in experiment [5]; -3.95% in experiment [6].

Take `CCOc1ccccc1NC(=O)CCl`: the growth inhibition in experiment [1] was 16.4%; in experiment [2] it was 3.2%; in experiment [3] it was 8.6%; in experiment [4] it was -5.2%; in experiment [5], 18.9%; in experiment [6], 39.9%.

As to `CCOC(=O)c1ccc(NC(=O)Nc2nccs2)cc1`, the growth inhibition in experiment [1] was -2.95%; in experiment [2], -10.8%; in experiment [3], 29.4%; in experiment [4] it was 11.2%; in experiment [5] it was -12.4%; in experiment [6] it was 6.1%.

Regarding `CC(=O)[C@@]1(O)CC[C@H]2[C@@H]3CC[C@@H]4CC(=O)CC[C@]4(C)[C@H]3[C@@H](O)C[C@@]21C`, the growth inhibition was -19.9% in experiment [1]; -1.9% in experiment [2]; -3% in experiment [3]; -51.6% in experiment [4]; 11.1% in experiment [5]; -13.5% in experiment [6].

Regarding `CCOC(=O)c1cc(C)[nH]c(=O)c1C#N`, the growth inhibition is -12.2% in experiment [1]; -3.1% in experiment [2]; -5.1% in experiment [3]; -5.1% in experiment [4]; 4.55% in experiment [5]; 2.65% in experiment [6].

In the case of `c1ccc(-c2ccc3ccccc3c2)cc1`, the growth inhibition is 7.35% in experiment [1]; -6.65% in experiment [2]; -3.3% in experiment [3]; -2.65% in experiment [4]; -0.8% in experiment [5]; -14.2% in experiment [6].

Take `O=Cc1ccc(O)c(O)c1`: the growth inhibition is 17.6% in experiment [1]; -6.5% in experiment [2]; 11.6% in experiment [3]; 7.75% in experiment [4]; 4.05% in experiment [5]; 18.9% in experiment [6].

`CN(C)c1ccc2c(N(C)C)cc(N(C)C)nc2c1`: the growth inhibition in experiment [1] was -14.8%; in experiment [2] it was -4.3%; in experiment [3] it was -17.1%; in experiment [4], 20.4%; in experiment [5], 2.95%; in experiment [6] it was -12%.

Take `Nc1c(Br)cc(O)c2c1C(=O)c1ccccc1C2=O`: the growth inhibition is -11.6% in experiment [1]; -3.5% in experiment [2]; 8.55% in experiment [3]; 7% in experiment [4]; 26.9% in experiment [5]; 10.5% in experiment [6].

Consider `Oc1cccnc1CN1CCCC1`, for which the growth inhibition in experiment [1] is 1.15%; in experiment [2], -12.8%; in experiment [3], 2.3%; in experiment [4] it was 1.7%; in experiment [5] it was -5.8%; in experiment [6] it was 18.4%.

Consider `OCCOc1ccc(-c2cc(-c3ccccn3)nc(-c3ccccn3)c2)cc1`, for which the growth inhibition in experiment [1] is 57.6%; in experiment [2], 46.3%; in experiment [3], 43%; in experiment [4] it was 44.5%; in experiment [5], 46.7%; in experiment [6], 77.4% (active).

For `CC(O)C(F)(F)C(F)(F)C(F)(F)F` (stereo not drawn), the growth inhibition in experiment [1] was 7.8%; in experiment [2] it was -16.6%; in experiment [3] it was 19.9%; in experiment [4] it was -2.1%; in experiment [5], -2.7%; in experiment [6], 20.8%.

Take `CC(=O)Nc1ccc(O)c(C)c1`: the growth inhibition in experiment [1] is 10.8%; in experiment [2], 3.35%; in experiment [3] it was -25.8%; in experiment [4], -21.8%; in experiment [5], -14.8%; in experiment [6], -1.1%.

Consider `COc1ccc(NNS(=O)(=O)O)cc1`, for which the growth inhibition is 1.45% in experiment [1]; 4.7% in experiment [2]; 21.7% in experiment [3]; -10.8% in experiment [4]; -1.65% in experiment [5]; 4% in experiment [6].

In the case of `C=C(OC(C)=O)c1ccccc1`, the growth inhibition in experiment [1] was 6.45%; in experiment [2], -12.4%; in experiment [3], 5.8%; in experiment [4] it was -7.25%; in experiment [5] it was 28.3%; in experiment [6], 0.05%.

For the molecule `CC(=O)c1cccc(N(C)S(=O)(=O)c2ccc(C)cc2)c1`, the growth inhibition is 47.6% in experiment [1]; 7.1% in experiment [2]; 21.8% in experiment [3]; -31.2% in experiment [4]; 45.1% in experiment [5]; 37.9% in experiment [6].

In the case of `CCOC(=O)/C(O)=C(\C=N\C(=S)Nc1ccc(Cl)c(Cl)c1)C(=O)OCC`, the growth inhibition in experiment [1] was 43.6%; in experiment [2], 11.2%; in experiment [3], 38.5%; in experiment [4], 6.65%; in experiment [5] it was 49.5%; in experiment [6] it was 50.6%.

For the molecule `C/C(O)=C(/C=N/C(=S)Nc1ccccc1)C(=O)Nc1ccccc1C`, the growth inhibition in experiment [1] is 25.9%; in experiment [2], 5.6%; in experiment [3], 40.3%; in experiment [4], -4.5%; in experiment [5], 27.7%; in experiment [6], 24.9%.

As for `O=S(=O)(c1ccc(NC(=S)NCc2cccnc2)cc1)N1CCCCC1`, the growth inhibition in experiment [1] was 21.9%; in experiment [2], 11.9%; in experiment [3] it was 23.9%; in experiment [4], 1.8%; in experiment [5] it was 36.4%; in experiment [6], 22.2%.

Take `N#Cc1ccc2nc[nH]c2c1`: the growth inhibition in experiment [1] is 18.7%; in experiment [2] it was -6.75%; in experiment [3], -13%; in experiment [4] it was 19.4%; in experiment [5] it was -15.4%; in experiment [6], 17.9%.

On to `CCCCCCCCCCCCSC1=C(Cl)C(=O)C(OC)=C(OC)C1=O`, for which the growth inhibition in experiment [1] is 23.3%; in experiment [2] it was -18.1%; in experiment [3] it was 1.5%; in experiment [4], 4.75%; in experiment [5], -7.2%; in experiment [6] it was 38%.

`C=COC(=O)CCOCC(CC)CCCC` (stereo not drawn): the growth inhibition was -6.1% in experiment [1]; -15.1% in experiment [2]; 8.95% in experiment [3]; -6.2% in experiment [4]; -4.55% in experiment [5]; -6.55% in experiment [6].

On to `COC1=C(OC)C(=O)C(SC/C=C(\C)CCCC(C)CCCC(C)CCCC(C)C)=CC1=O` (stereo not drawn), for which the growth inhibition in experiment [1] is -31.8%; in experiment [2] it was -24.4%; in experiment [3], -43.5%; in experiment [4], 16.6%; in experiment [5], -52.6%; in experiment [6] it was -61.1%.

Turning to `Cc1cc(CC(=O)NCCO)n(CCO)c(=O)c1`, the growth inhibition was -7.85% in experiment [1]; -21.5% in experiment [2]; 6.55% in experiment [3]; 6.25% in experiment [4]; -2.7% in experiment [5]; -2.9% in experiment [6].

As to `Cc1ccc(/C=N/NC(N)=S)s1`, the growth inhibition was 24.9% in experiment [1]; 1.9% in experiment [2]; 49.1% in experiment [3]; -41.5% in experiment [4]; -12.8% in experiment [5]; 48.5% in experiment [6].

As to `O=[n+]1ccn([O-])c2ccccc21`, the growth inhibition in experiment [1] was 11.3%; in experiment [2], 8.45%; in experiment [3] it was 9.05%; in experiment [4] it was -52.2%; in experiment [5], -8.1%; in experiment [6] it was 20.6%.

Turning to `COc1ccc(Br)c(C=O)c1`, the growth inhibition in experiment [1] was -10.1%; in experiment [2], -8.9%; in experiment [3], -5.65%; in experiment [4], 1.95%; in experiment [5] it was -7.45%; in experiment [6] it was -2.25%.

In the case of `CN(C)c1ccc(O)c2c1CC1CC3C(N(C)C)C(=O)C(C(N)=O)=C(O)C3(O)C(=O)C1=C2O` (stereo not drawn), the growth inhibition in experiment [1] is 60.8%; in experiment [2] it was 29.7%; in experiment [3], 68.2%; in experiment [4], 18.4%; in experiment [5], 3.6%; in experiment [6] it was 32.9%.

Values taken from PubChem BioAssay (NCI).
